NOTCH agonist = agonists of NOTCH signaling | NOTCH signaling luciferase reporter cells, luminescence | activation, % at 2.5 µM | actives 0.4% (n = 15,000) | AID 434982, 2010; in the data active means activation above about 2.2%
PME-1 Maybridge = inhibitors of human PME-1 in Maybridge library; Protein phosphatase methylesterase 1 (Homo sapiens), Q9Y570; actives 0.5% (n = 16,000); inhibition, % at 9 µM; recombinant PME-1, FP-Rh probe fluorescence polarization; in the data active means inhibition above about 30%
Target sequence (Q9Y570 whole entry, looked up): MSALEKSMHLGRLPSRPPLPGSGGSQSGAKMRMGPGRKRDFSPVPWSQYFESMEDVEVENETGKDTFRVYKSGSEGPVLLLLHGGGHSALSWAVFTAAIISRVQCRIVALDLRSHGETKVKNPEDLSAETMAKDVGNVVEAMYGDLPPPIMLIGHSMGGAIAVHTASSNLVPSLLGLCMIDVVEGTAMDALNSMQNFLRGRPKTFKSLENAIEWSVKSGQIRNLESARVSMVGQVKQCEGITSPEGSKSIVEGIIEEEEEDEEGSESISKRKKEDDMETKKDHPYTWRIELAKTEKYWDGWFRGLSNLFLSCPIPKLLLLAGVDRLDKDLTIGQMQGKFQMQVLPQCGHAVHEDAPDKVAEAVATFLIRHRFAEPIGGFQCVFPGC
luminol inh ctr = counter-screen for Nox1 inhibitors: inhibitors of luminol chemiluminescence; HRP/luminol/H2O2 chemiluminescence counterscreen; inhibition, % at 6.7 µM; actives 0.4% (n = 16,000); AID 1823, 2009; further: reference of the scale not given here
Nox1 inhibitor = inhibitors of human NADPH oxidase 1 (Nox1) | Q9Y5S8 | HT29 cells, luminol chemiluminescence ROS | inhibition, % at 6.7 µM | actives 0.81% (n = 16,000)
An asterisk follows results filed as active; x = no result given. Compounds with a hit are over-represented: about 2.1% of the library has one in this group of screens. Unless noted, no stated cut-off is given here; in the data, active means inhibition above about 75%; inactive means the rest.

SMILES	NOTCH agonist	PME-1 Maybridge	luminol inh ctr	Nox1 inhibitor
O=C1Nc2ccccc2/C1=C\c1c[nH]c2ccccc12	0	34*	-16	9
O=C(Oc1ccc2occ([N+](=O)[O-])c2c1)c1ccc(C(F)(F)F)cc1	-1	0	4	71
NNC(=O)c1cc(=S)nc[nH]1	-1	5	5	31
O=C(Nc1ccc(OCc2ccccc2)cc1)N1CCCN(c2nccc(C(F)(F)F)n2)CC1	0	0	-35	18
NNC(=O)CSc1nc2cccnc2s1	0	8	12	76*
CCOC(=O)C1CCN(c2ccccc2CN2CCCc3cc(C)ccc32)CC1	0	3	-3	20
COc1ccc(C=Nc2ccc(C(=O)O)cc2)cc1	0	-1	1	-62
NC(=O)c1cc2c(c([N+](=O)[O-])c1)-c1c(cc(C(N)=O)cc1[N+](=O)[O-])C2=O	0	38*	-2	-28
Cc1nn(-c2ccccc2)c(C)c1C(=O)Oc1ccccc1	0	0	-2	16
C(=Nc1cccc2ccccc12)c1ccccc1	0	3	-4	-5
Cc1cc(C(=O)NN)ccc1[N+](=O)[O-]	0	5	7	22
COc1ccc(SCCC(=O)NNS(=O)(=O)c2cccc(Cl)c2)cc1	-1	-3	8	-14
COC(=O)CC(CC(=O)OC)(c1cc(C)c(O)c(C)c1)c1cc(C)c(O)c(C)c1	-1	7	77*	21
COc1ccc(OC(=O)c2ccc3ncccc3c2)cc1	0	8	-3	92*
COc1ccccc1NNC(=O)c1cc(C(C)(C)C)nn1Cc1ccccc1	0	7	0	91*
N=C(N)SCc1csc2ccccc12	2.4*	3	-6	24
O=C(NNc1cc(Cl)cc(Cl)c1)c1ccc(F)cc1F	-1	4	76*	20
COc1ccccc1NC(=S)Nc1ccccn1	-1	4	2	-22
O=C(NNc1c(Cl)cncc1Cl)c1ccc(F)cc1F	-6	1	-1	-7
COC(=O)c1ccncc1C(=O)Nc1ccc(C)cc1	0	1	-1	-56
O=S(=O)(Nc1ccc(N2CCCCC2)cc1)c1ccccc1	0	6	13	101*
Cc1nn(C(=O)c2cc(C)n(-c3ccccc3)n2)c(C)c1Br	-1	41*	-4	-15
COc1cc(C(N)=O)ccn1	0	5	-6	-9
COC(=O)c1sccc1N=Nc1c(O)ccc2ccccc12	0	-3	10	-24
CCOC(=O)COc1cccc(NC(=O)c2ccccc2Cl)c1	0	-4	3	-14
SMILES	NOTCH agonist	PME-1 Maybridge	luminol inh ctr	Nox1 inhibitor
N#Cc1cc(Cl)ccc1N=Cc1cccc([N+](=O)[O-])c1	1	1	-7	24
O=S(=O)(Cc1ccc(F)cc1)Cc1noc(-c2ccc(F)cc2Cl)n1	2.3*	1	-2	-21
COc1cc2ncnc(NNC(=O)c3cccs3)c2cc1OC	-1	18	2	86*
COC(=O)C1=C(Nc2ccc(O)cc2)CSC1	0	6	-19	99*
Cc1ccc(S(=O)(=O)C[C@H]2O[C@@H](n3cc(I)c(=O)[nH]c3=O)C[C@@H]2O)cc1	0	5	0	-59
c1ccc2c(c1)N1CC3(CCCCC3)CNC1C21OCCO1 (stereo not given)	x	3	8	-75
CC(C)(C)c1cc2nc(C(F)(F)F)cc(NNC(=O)Nc3ccc(OC(F)(F)F)cc3)n2n1	1	-106	7	88*
N/C(=N\OC(=O)c1c(F)cccc1F)c1ccc(Cl)cc1	0	0	-5	16
COc1cc(-c2n[nH]c(=S)n2-c2ccccc2Cl)cc(OC)c1OC	0	1	95*	-8
CCCOc1ccc(NC(C)=O)cc1	5.0*	5	-4	3
Nc1nc(NCc2ccco2)n[nH]1	0	6	90*	94*
CCOC(=O)Cc1c(C)[nH]n(-c2ccccc2)c1=O	0	0	2	44
CC(=O)c1cc([N+](=O)[O-])c(SCc2ccc(Cl)cc2)s1	0	32*	-5	6
O=C(Nc1ccccc1)C(C(F)(F)F)C(F)(F)F	0	2	-5	-25
CCOC(=O)C1=C(Nc2ccc(OC(C)=O)cc2)C(=O)N(C(C)(C)C)C1	0	-2	4	84*
CCOC(=O)CCc1ccc(Oc2c([N+](=O)[O-])cc(C(F)(F)F)cc2[N+](=O)[O-])cc1	x	1	-40	-50
Cc1cc2c(N)cccc2nn1	-1	106*	6	45
Cc1c(C(=O)Cn2nnc(N3CCOCC3)n2)c(C)c([N+](=O)[O-])c(C(C)(C)C)c1[N+](=O)[O-]	0	2	-2	64
CCn1c(=S)[nH]c2sc(C)c(C)c2c1=O	0	12	90*	-14
O=C(Nc1ccc(-c2nnc(-c3ccc(NC(=O)C(Cl)Cl)cc3)o2)cc1)C(Cl)Cl	-1	-13	4	-17

Compound activity as filed in PubChem.
